NS1 function inh: influenza NS1 inhibition; Potency, µM (top dose mostly 46.1 µM), without a hit: at the highest dose activity, positive = more growth; 0.4% of 270,000 active; AID 2326; calls by dose curve; further: potency means the concentration at half of the fitted maximal effect; actives are rising curves; nearly all actives have a fitted effect of over 50% in size
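OD600 was taken as the measure of yeast growth restored by compound in an NS1-expressing S. cerevisiae strain. Cells had been washed out of glucose medium and diluted 1:100 into galactose -URA medium, pH 6.0.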
Shiga toxin inh: blocks Shiga toxin action in Vero cells; AID 2315; 9.2% of 290,000 active; Vero cells, Shiga toxin protein synthesis inhibition reporter; inhibition, % at 38.7 µM; in the data active means inhibition mostly above about 28%, no sharp cut-off; inactive means mostly below about 43%; further: 0% is about no effect
Pf growth 96h: P. falciparum growth inhibition at 96 hour, primary screen for plastid delayed-death inhibitors; P. falciparum luciferase reporter growth, 96 h; Potency, µM (top dose mostly 28.7 µM), for inactives: at the highest dose activity change, negative = inhibition, actives largely listed as inhibitors; 6.9% of 320,000 active; further: potency means the concentration at half of the fitted maximal effect; on the % scale 0 is the no-effect control and ±100 the full control effect
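Erythrocytes infected with luciferase-expressing P. falciparum were dispensed at 2% hematocrit and 0.05% parasitemia (final), then incubated with compounds 96 hours at 37 C in 5% CO2. Luminescence after detection reagent addition reported growth.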
Cycloheximide cs: affects cycloheximide protein synthesis inhibition readout, counter-screen; cell reporter, cycloheximide protein synthesis inhibition counterscreen; AID 2314; max response, %; 12% of 300,000 active; in the data active means max response mostly above about 13%, no sharp cut-off; inactive means mostly below about 14%; further: read at 38.3 µM for the half of the compounds with a filed dose; 0% is about no effect
Pf growth 48h: inhibits P. falciparum growth in the first generation, 48 h; P. falciparum luciferase growth in erythrocytes, 48 h; Potency, µM (titrated, usually from 28.7 µM), without a hit: at the highest dose activity change, negative = inhibition, most hits filed as inhibitors; 5.9% of 310,000 active; AID 504832; further: potency means the concentration at half of the fitted maximal effect; on the % scale 0 is the no-effect control and ±100 the full control effect
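First compound was added to culture medium, then infected red cells at 0.1% parasitemia and 2% hematocrit (final). After incubation at 37 C under 5% CO2, luciferase detection reagent was dispensed and light output recorded.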
Numbers without * were called inactive; ? = inconclusive; . = no result shown; [ ] = dose if it differs, or a comment. Only some compounds are listed: those with a hit (about 21% of all), similar ones and a draw of the others. Unless noted, the call rests on the fitted dose curve; in most records, active means well fitted inhibition curve with a large enough effect; inconclusive means small, poorly fitted or top-dose-only effect, or another doubt; inactive means no such curve, though single readings can be large or run the other way.

SMILES	NS1 function inh	Shiga toxin inh	Pf growth 96h	Cycloheximide cs	Pf growth 48h
CC(=O)c1cccc(NC(=O)COC(=O)c2ccccc2C)c1	-25%	110*	89%	62*	64%
Cc1cccc(Nc2cc(Cl)nc(SCC(=O)O)n2)c1C	-4%	.	?	.	-7%
Cc1cc(C)cc(-n2ncc3c2CCCC3NC(=O)CN2CCCC2=O)c1 (configuration not stated)	-5%	16	?	11	1%
CCOC(=O)C1=C(COC(=O)/C=C/c2ccccc2)NC(=O)NC1C (configuration not stated)	.	.	36%	.	6%
COc1ccc(N2CCN(C(=O)CN(c3ccccc3)S(C)(=O)=O)CC2)cc1	2%	-3	10µM*	2	-16%
COC(=O)NCC(c1ccc2c(c1)OCO2)N1CCN(c2ccccc2)CC1 (configuration not stated)	2%	-3	5%	-5	7%
Clc1ccc2c(NCc3ccccc3)ccnc2c1	-8%	-2	?	-11	?
CC(C)(C)OC(=O)NCc1ccc(NC(=O)c2nc[nH]c2C(=O)N[C@@H](Cc2ccccc2)C(=O)OC(C)(C)C)cc1	?	-4	8.3µM*	3	2.3µM*
CCOC(=O)c1sc2nc(C)nc(NCc3ccc(F)cc3)c2c1C	-46%	13	?	8	?
NS(=O)(=O)c1ccc(CCNC(=O)c2cc(-c3cc(Cl)ccc3O)n[nH]2)cc1	-2%	-7	-40%	-3	?
O=C(CSCCc1ccccn1)Nc1ccc(Br)cn1	-15%	30	0%	6	12%
Cc1nc(-c2cccc(-c3noc(C)n3)c2)no1	10%	40	-20%	8	39%
COc1cc(C2Nc3ccccc3C(=O)N2c2ccc(Cl)cc2)c(Cl)cc1OCC(=O)O (configuration not stated)	3%	71*	241%	54*	192%
COc1ccc(-c2nn(-c3ccccc3)cc2C(=O)NCC2CCCO2)cc1 (configuration not stated)	-1%	9	?	-2	-10%
O=C(O)c1ccc(NC(=O)c2cn(-c3ccccc3)nc2-c2ccccc2)cc1	-2%	56*	-5%	21*	25%
COC(=O)c1ccc(CN2C(=O)NC3(CCC(C)CC3)C2=O)o1 (configuration not stated)	-5%	-6	-19%	-4	2%
Nc1ccc(C(=O)O)cc1[N+](=O)[O-]	.	-6	0%	-2	-4%
O=c1[nH]c(C2CCN(S(=O)(=O)c3ccccc3)CC2)nc2c1nnn2Cc1ccc2c(c1)OCCO2	16%	-8	-1%	2	?
COc1cccc(CN(C)C(=O)c2cc(-c3ccc(OC)c(OC)c3)nc3ccccc23)c1	5%	-18	-23%	-2	27%
CCOc1ccccc1Nc1nc2ccccc2[nH]1	-12%	22	.	17*	?
Cn1c(N)c(C(=O)COC(=O)c2cc(-c3ccccc3)nc3ccccc23)c(=O)n(Cc2ccccc2)c1=O	?	-20	-24%	-4	-4%
O=C1CN(C(=O)/C=C/c2ccc(Br)cc2)CCN1	-1%	25	38%	17*	16%[0.00184 µM]
O=C(CN1C(=O)/C(=C/c2ccc(F)cc2)SC1=S)N1CCN(CCc2ccccn2)CC1	5%	-13	15µM*	-1	8%
Cc1cc(NC(=O)/C=C/c2ccccc2Cl)n(-c2nc3ccccc3[nH]2)n1	5%	1	?	14*	?
CCC(Oc1ccccc1)C(=O)OCC(=O)N(CC)c1c(N)n(Cc2ccccc2)c(=O)[nH]c1=O (configuration not stated)	.	.	-2%	.	-3%
SMILES	NS1 function inh	Shiga toxin inh	Pf growth 96h	Cycloheximide cs	Pf growth 48h
O=C(CC1SC(=Nc2ccccc2)N(Cc2ccccn2)C1=O)Nc1ccc(Br)cc1 (configuration not stated)	?	48*	?	20*	-71%
Cc1nonc1NC(=O)CSc1nnc(N)s1	7%	-6	7%	-10	25%
CC(NC(=O)c1ccc(Br)o1)C1CCCO1 (configuration not stated)	5%	8	53%	-3	1%
O=C(Cc1noc2ccccc12)Nc1ccc2ccccc2c1	1%	69*	48%	32*	?
Cc1ccc(N(Cc2cc3ccc(C)cc3[nH]c2=O)C(=O)c2ccco2)cc1	2%	-3	239%	-1	-11%
Cc1ccc(OC(C)C(=O)Nc2ccccc2C(=O)N2CCN(C)CC2)cc1 (configuration not stated)	1%	-19	?	-3	-2%
Cc1cnc(C(=O)Nc2ccc(OC(F)(F)F)cc2)cn1	-16%	48*	?	27*	107%
CC(C)Cn1c(N)c(C(=O)COC(=O)c2cc(C3CC3)nc3ccccc23)c(=O)n(C)c1=O	-2%	-6	12µM*	-3	5.2µM*
C=CCn1c(-c2ccccc2)c[nH]c1=S	?	78*	?	50*	82%
O=C(/C=C/c1ccc([N+](=O)[O-])cc1)/C=C/c1ccco1	3%	73*	-11%	38*	?
CCn1c(C)csc1=NC(=O)c1ccccc1O	-69%	107*	1.7µM*	56*	111%
COc1ccc(C(=O)Nc2ccc(O)cc2C(=O)O)cc1	3%	-11	17%	-4	7%
CC(=O)Nc1ccc(Nc2cc(C(C)C)nc3c(-c4ccccc4)c(C)nn23)cc1	-57%	18	13µM*	7	?
COc1ccc(C2=NN(C(=O)CSC3=NN4CCCC(=O)N=C4S3)C(c3cccc(OC)c3OC)C2)cc1 (configuration not stated)	.	3	?	-3	?
COc1ccccc1C1/C(=C(\O)c2ccc3c(c2)OCCO3)C(=O)C(=O)N1Cc1cccnc1 (configuration not stated)	8%	-3	8%	13	17%
Cn1c(=O)n(CCc2ccccc2)c2ccccc21	-20%	.	-1%	18*	54%
O=C(COc1cc2oc(=O)c3c(c2cc1Cl)CCC3)N1C[C@H]2C[C@@H](C1)c1cccc(=O)n1C2	6%	2	?	-3	?
Cc1csc(NC(=O)CSc2nnc(-c3ccncc3)o2)n1	6%	30	14%	16*	81%
COCCNc1cc(N)c([N+](=O)[O-])cc1[N+](=O)[O-]	-18%	9	36%	11	8%
CC(=O)N1CCc2c(sc3c2c(=O)n(-c2ccccc2)c(=O)n3CC(=O)NCC2CCCO2)C1 (configuration not stated)	5%	-13	?	-3	3%
C/C=C1\COC(C(=O)NCCOCCO)(C(F)(F)F)C=C1C=C1CCCCC1 (configuration not stated)	.	34	.	18	.
O=C(Cn1ncc(Cl)c(Cl)c1=O)c1ccc(Cl)cc1	-13%	32*	?	21*	-29%
Cc1ccc(CN2CCN(CC(=O)N/N=C/c3ccccc3F)CC2)cc1	3%	118*	167%	37*	113%
CCC(=O)N1N=C(c2c(-c3ccccc3)c3cc(Cl)ccc3[nH]c2=O)CC1c1ccco1 (configuration not stated)	16%	89	?	8	10µM*
O=C(CNC(=O)c1ccccc1O)N/N=C/c1cc(Br)ccc1OC(=O)/C=C/c1ccco1	.	26	8.3µM*	6	?

Screening data from PubChem BioAssay.
